Screening results: PubChem BioAssay, National Center for Advancing Translational Sciences (NCATS)
The sample as a whole holds a higher share of hits than the screen did.
Tb PGK inh = qHTS Assay to Find Inhibitors of Phosphoglycerate Kinase. 380,000 tested, 0.043% active. Potency, µM (series often up to 57.5 µM), without a hit: at the highest dose activity change, negative = inhibition, hits mostly inhibitors. PGK/GAPDH coupled, Kinase-Glo luminescence, 60 min; note: potency is the fitted concentration of half-maximal effect; nearly all actives have a fitted effect of over 60% in size
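Recombinant glycosomal PGK reaction used 1,3-bisphosphoglycerate generated in-well by GAPDH (100nM final) in 100mM TEA pH 7.6, 5mM MgCl2, 0.01% Tween-20. After 60 minutes at room temperature, ATP was read by Kinase-Glo Plus luminescence end-point.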
Pin1 inh = qHTS Assay to Find Inhibitors of Pin1; Pin1 FP peptide displacement, HiFluor488, 10 min; Potency, µM (titrated, usually from 115 µM), without a hit: at the highest dose activity, negative = inhibition, usual class: inhibitors; 390,000 tested, 0.009% active; AID 504891, 2011; active = well fitted inhibition curve with a large enough effect in the polarisation, with a control signal flat, not every such curve was filed as active; inconclusive = small, poorly fitted or top-dose-only effect, or effect the other way, or a change in a side signal; inactive = no such curve, though single readings can be large or run the other way; the % refers to the polarisation; note: potency is the fitted concentration of half-maximal effect
Target sequence (Q13526 whole entry, looked up): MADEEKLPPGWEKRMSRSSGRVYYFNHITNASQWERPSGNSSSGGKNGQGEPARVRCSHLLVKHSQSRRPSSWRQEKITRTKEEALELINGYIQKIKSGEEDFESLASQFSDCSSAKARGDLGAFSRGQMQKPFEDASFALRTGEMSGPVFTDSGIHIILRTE
PI5P4K alpha inh = qHTS for Inhibitors of phosphatidylinositol 5-phosphate 4-kinase (PI5P4K); PI5P4Kalpha enzyme, ADP-Glo luminescence, 60 min; hits give low values; 330,000 tested, 1.2% active; max response, %; AID 652105, 2013; active = max response of -50% or lower; inconclusive = between -30% and -50%; inactive = -30% or higher; note: value at the top dose of about 77 µM
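ADP-Glo luminescence end-point read after a 60 min room-temperature kinase reaction of PI5P4Kalpha plus substrate, initiated with ATP at 5 microM final. Buffer: 0.038 M HEPES pH 7.4, EGTA, 0.1% CHAPS, 5% DMSO.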
Tb PFK inh = qHTS Assay to Find Inhibitors of T. brucei phosphofructokinase; ATP-dependent 6-phosphofructokinase (Trypanosoma brucei brucei), O15648; T. brucei PFK, ADP-Glo luminescence; Potency, µM (highest dose often 57.5 µM), for inactives: top-dose activity, negative = inhibition, hits mostly inhibitors; 330,000 tested, 0.17% active; AID 485367, 2010;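 note: potency is the fitted concentration of half-maximal effect; 0% = uninhibited 1x PFK enzyme wells and -100% = no-enzyme wells; nearly all actives have a fitted effect of over 60% in size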
Target sequence (O15648 whole entry, looked up): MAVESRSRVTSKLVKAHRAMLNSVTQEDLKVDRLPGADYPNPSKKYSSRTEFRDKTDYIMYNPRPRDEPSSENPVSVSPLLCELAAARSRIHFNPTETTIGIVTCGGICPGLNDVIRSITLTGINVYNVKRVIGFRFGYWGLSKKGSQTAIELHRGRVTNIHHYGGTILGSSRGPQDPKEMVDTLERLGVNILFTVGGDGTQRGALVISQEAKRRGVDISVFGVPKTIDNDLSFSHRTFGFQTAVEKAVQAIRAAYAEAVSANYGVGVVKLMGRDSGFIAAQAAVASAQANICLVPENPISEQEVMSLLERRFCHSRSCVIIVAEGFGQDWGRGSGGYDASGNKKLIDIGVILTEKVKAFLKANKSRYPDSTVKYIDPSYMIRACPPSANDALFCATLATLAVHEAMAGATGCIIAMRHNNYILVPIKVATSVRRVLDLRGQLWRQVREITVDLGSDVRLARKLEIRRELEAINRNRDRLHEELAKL
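Luminescent ADP detection (ADP-Glo, two-step: ATP depletion then ADP-to-ATP conversion for luciferase) reported PFK activity after 45 min room-temperature reaction of 1.25 nM enzyme with 0.5 mM F6P and 0.1 mM ATP at pH 8.0.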
PI4K2A block = qHTS for small molecular inhibitors of PI4K2A. 420,000 tested, 0.13% active. AID 1346378, 2018. activity change, negative = inhibition, % at 76.9 µM. purified PI4K2A, ADP-Glo luminescence, 1 h; hits give low values. Phosphatidylinositol 4-kinase type 2-alpha (Homo sapiens), Q9BTU6; in the data active = activity change below about -50%; inconclusive = mostly about -30% to -49%;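 note: -100% = wells without enzyme as full effect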
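Compounds are screened against recombinant PI4K2A using PI as substrate and ATP, the latter dispensed at 300 microM. Reactions run one hour at ambient temperature before ADP-Glo detection; full inhibition defined by wells lacking enzyme.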
ADP-Glo interf = qHTS for Inhibitors of PI5P4K: ADP-Glo counter assay | shares compounds with PI5P4K alpha inh | ADP-Glo detection counter-screen, luciferase luminescence, no enzyme | Potency, µM (series often up to 76.9 µM), for inactives: top-dose activity change, negative = inhibition, usual class: inhibitors | 1,100 tested, under 10 active
* = called active by the depositor; i = inactive; ? = inconclusive; nt = no result shown; [ ] = dose if it differs, or a comment. Unless noted, calls come from the whole dose curve; as a rule, active = well fitted curve in the direction sought with a large enough effect; inconclusive = small, poorly fitted or top-dose-only effect, or another doubt; inactive = no such curve, though single readings can be large; an effect the other way counts as inactive or inconclusive. Unless noted, % is set by controls: 0 for no effect and ±100 for the full control effect.

SMILES	Tb PGK inh	Pin1 inh	PI5P4K alpha inh	Tb PFK inh	PI4K2A block	ADP-Glo interf
O=C(OCC(=O)N1N=C(c2ccc(Cl)cc2)CC1c1ccco1)c1cccnc1 (stereo not drawn)	-2%	nt	-71*	0%	-21	-1%
COc1ccc(N2C(=O)c3ccccc3C2=O)cc1	-7%	48%	2	1%	0	nt
COCc1cc(N2CCCCC2)nc(-c2ccccc2)n1	-5%	-1%	-74*	0%	-11	-4%
O=C1NC(c2cc(Cl)cc([N+](=O)[O-])c2O)Nc2ccccc21 (stereo not drawn)	i	2%	-79*	-10%	1	6%
CCOC(=O)c1nnn(-c2ccccc2)c1C	-8%	2%	0	-2%	-4	-1%
COc1ccc(CCNC(=O)CNCC(c2ccccc2)N(C)C)cc1OC (stereo not drawn)	i	-5%	-2	-9%	-2	-2%
O=C(Nc1cccc(S(=O)(=O)NC2=NCCC2)c1)c1cc(-c2ccco2)nc2ccccc12	?	nt	-75*	-6%	?	-4%
O=S(=O)(NCCC1=CCCCC1)c1cccc(S(=O)(=O)N2CCOCC2)c1	-3%	1%	-63*	3%	-3	-2%
CCOC(=O)Cc1csc(NC(=O)Cc2ccccc2)n1	4%	-11%	9	-1%	2	nt
COc1ccc(/C=N/N2C(=O)CSC2=S)cc1	-6%[11.5 µM]	19%	nt	nt	-5	nt
O=C1CCCC2=C1C1(CCCOC1)N=C(Nc1nc3ccccc3o1)N2 (stereo not drawn)	nt	0%	nt	nt	nt	nt
Cc1ccc(NC(=O)N2CCC(NC(=O)c3cccc(C)c3)CC2)cc1	-2%	0%	-78*	-11%	-2	-5%
Cc1cc(NC(=O)c2sc(Nc3ccc(F)cc3)nc2N)no1	-6%	-4%	-54*	-1%	-3	3%
[O-]c1c[n+](-c2ccccc2)no1	0%	0%	-2	0%	-3	nt
CC(C)c1ccc(CNc2nc(NCC3CC3)nc3ccsc23)cc1	nt	nt	nt	nt	-1	-4%
Cc1ccc(C)c(-n2c3nc(=O)[nH]c(=O)c-3cc3cc([N+](=O)[O-])ccc32)c1	-12%	?	-65*	?	?	5%
COc1cccc(CNC(=O)Cc2ccc(NC(=O)C3=C(C)OCCS3)cc2)c1	-5%	2%	-53*	-8%	-8	-2%
CN(C)C(=O)c1ccc(NC(=O)COC(=O)C2=COCCO2)cc1	i	3%	?	15%	2	2%
COc1ccc(NC(=O)CSc2nc(-c3ccco3)nc3cc(=O)[nH]n23)cc1Cl	-4%	-11%	-56*	1%	1	-3%
Cc1cccc(N=c2oc3cc(O)ccc3cc2C(N)=O)c1	-9%	?	-55*	0%	-12	5%
Nc1sc2c(c1C(=O)c1ccccc1)CCCC2	3%	-4%	-51*	-3%	1	-6%
Cc1cc(Nc2ccccc2C(=O)O)n2ncnc2n1	-2%	nt	nt	nt	-2	1%
C#CCN1C(C(=O)OC)CN(CCCCCC)CCS1(=O)=O (stereo not drawn)	nt	nt	nt	nt	4	nt
Cc1cc(C)n(Cc2ccc(C(=O)O)cc2)n1	i	0%	nt	2%	-1	nt
COc1ccc(C(C(=O)NC2CCCC2)N(C(=O)c2snc(C(N)=O)c2N)c2cccc(O)c2)cc1 (stereo not drawn)	-15%	?	-55*	-9%	-2	-4%
SMILES	Tb PGK inh	Pin1 inh	PI5P4K alpha inh	Tb PFK inh	PI4K2A block	ADP-Glo interf
COc1ccc(CNC(=O)COC(=O)c2cc(-c3ccco3)nc3ccccc23)cc1	nt	nt	nt	-21%	nt	nt
CC(C)(C)NC(=O)NC(=O)CSc1nnc(COc2ccccc2Cl)o1	-6%	3%	11	-2%	-3	nt
Cc1ccc(-c2cc(C(=O)NCc3ccco3)c3ccccc3n2)o1	?	?	-88*	?	-19	-1%
COc1ccc(S(=O)(=O)N2CCOCC2)cc1NC(=O)c1cccc(-n2cccc2)c1	-14%	?	-74*	?	?	0%
NC(=O)C1CCN(c2cc(Cl)nc(N)n2)CC1	-6%	-8%	-53*	3%	-9	3%
Cc1ccccc1Nc1nc(N)c(C(=O)c2ccccc2Cl)s1	nt	7%	nt	nt	5	nt
Cc1nn(-c2ccc(F)cc2)c(Cl)c1/C=N/NC(=O)c1cccs1	-2%	21%	-6	3%	5	nt
CCOc1ccc(/C=N/NC(=O)c2cc(-c3ccco3)nc3ccccc23)cc1	0%	33%	?	0%	-24	nt
Cc1cccc(NC(=O)CNC(=O)c2sc3ccccc3c2Cl)n1	3%	37%	-51*	9%	0	-8%
CC1=C(C(=O)OCC(Cl)(Cl)Cl)N2C(=O)C(NC(=O)Cc3ccccc3)C2SC1 (stereo not drawn)	0%	-1%	5	8%	-2	nt
CCCCn1c(N)c(N(CCOC)C(=O)c2cc(-c3ccco3)nc3ccccc23)c(=O)[nH]c1=O	-6%	?	-71*	?	-13	-2%
COc1ccc2ccccc2c1C1CC(=O)N2CN(Cc3ccco3)CSC2=C1C#N (stereo not drawn)	-8%	3%	?	-5%	-4	nt
